LYPLA1 counter: LYPLA1 (human) inhibition in PME1 counter-screen | AID 2174 | O75608 | inhibition, % at 5.9 µM | recombinant LYPLA1, FP-Rh probe fluorescence polarization | hit rate 0.16% among 320,000;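 active = inhibition above the mean of all tested compounds plus 3 SD, set per campaign, cut at about 14% in these data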;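 note: inhibitors block serine hydrolase probe labeling of LYPLA1 so polarization falls; 0% = enzyme with DMSO and 100% = wells lacking LYPLA1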
Target sequence (O75608 whole entry, looked up): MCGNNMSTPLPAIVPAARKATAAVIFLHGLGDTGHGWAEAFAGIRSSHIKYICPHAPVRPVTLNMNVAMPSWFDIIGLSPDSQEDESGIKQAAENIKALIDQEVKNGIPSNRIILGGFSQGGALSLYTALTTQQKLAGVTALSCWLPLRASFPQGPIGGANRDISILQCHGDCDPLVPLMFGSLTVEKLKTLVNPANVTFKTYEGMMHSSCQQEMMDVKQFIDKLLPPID
PME-1 primary: PME-1 (human) inhibition. Q9Y570. recombinant PME-1, FP-Rh probe fluorescence polarization. inhibition, % at 5.9 µM. hit rate 0.53% among 320,000. AID 2130;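 active = inhibition above the campaign mean of all compounds plus 3 SD, cut at about 26% in these data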;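 note: competitive labeling of PME-1 active site by serine hydrolase directed probe; 0% = PME-1 with DMSO and 100% = wells lacking PME-1 enzyme; inhibitors block probe labeling so polarization falls and inhibition rises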
PREPL inh: inhibits the human prolyl oligopeptidase-like enzyme. Q4J6C6. recombinant PREPL, fluorescence polarization activity-based probe. inhibition, % at 5.96 µM. hit rate 0.68% among 320,000; in the data active = inhibition above about 43%;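 note: 0% = enzyme with DMSO and 100% = wells lacking enzyme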
Fam108B counter: counter-screen for RBBP9 inhibitors: inhibitors of mouse Fam108B. recombinant Fam108B, FP-Rh probe fluorescence polarization. inhibition, % at 9.51 µM. hit rate 0.33% among 300,000;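 active = inhibition above the screen mean inhibition plus 3 SD, computed separately per campaign, cut at about 18% in these data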;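 note: inhibitors lower polarization as less probe binds the enzyme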
LYPLA2 counter: counter-screen for PME1 inhibitors: inhibitors of human LYPLA2; recombinant LYPLA2, FP-Rh probe fluorescence polarization; inhibition, % at 5.9 µM; hit rate 0.38% among 320,000; AID 2177;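 active = inhibition above the screen-wide mean plus 3 SD, limit set per campaign, cut at about 26% in these data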;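 note: 0% = LYPLA2 with DMSO and 100% = wells lacking LYPLA2 enzyme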
Target sequence (O95372 whole entry, looked up): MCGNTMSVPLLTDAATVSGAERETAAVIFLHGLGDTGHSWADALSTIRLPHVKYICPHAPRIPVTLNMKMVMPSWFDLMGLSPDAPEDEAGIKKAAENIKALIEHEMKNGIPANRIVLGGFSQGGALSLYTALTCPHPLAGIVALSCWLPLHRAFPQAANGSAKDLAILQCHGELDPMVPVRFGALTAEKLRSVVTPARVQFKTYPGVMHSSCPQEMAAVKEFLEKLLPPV
Fam108b confirm: Fam108b (mouse) hydrolase inhibition, confirmation assay. shares compounds with Fam108B counter. recombinant Fam108b, FP-Rh probe fluorescence polarization. inhibition, % at 9.51 µM. hit rate 44% among 930. AID 1978;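 active = inhibition above a limit from the primary screen, the mean over all compounds plus 3 SD, cut at about 19% in these data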;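 note: 0% = median of active Fam108b wells and 100% = catalytically dead S170A mutant; inhibitors free the probe so polarization falls as inhibition rises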
* marks the source's active call; other numbers are inactive results. Rows were chosen to be rich in hits. Some 1.3% of all compounds tested hit in one or more screens of this group.

SMILES	LYPLA1 counter	PME-1 primary	PREPL inh	Fam108B counter	LYPLA2 counter	others
CCC(O)CNC(=O)NC(=C(Cl)Cl)c1ccc(C)c(F)c1 (stereo not drawn)	-0.3	1.4	-4.6	-2.8	2.1
Nc1nc(-c2ccc(Br)cc2)cs1	4.3	6.4	6.1	0.2	10.3
Cc1ccc(-c2nc(Nc3ccccc3)n[nH]2)cc1	-1.3	40.8*	23.1	0.3	-2.6
N#Cc1cc2ccccc2nc1SCC(=O)Nc1ccccc1N1CCOCC1	-2.1	30.0*	5.3	-7.8	-3.8
COc1ccc(OC)c(NC(=O)Nc2ccc(Cl)cc2)c1	-11.6	21.2	14.2	23.1*	-1.8	Fam108b confirm=13.5
COc1ccccc1NC(=O)Nc1ccc(NC(=O)c2ccccc2O)cc1	-12.2	0.4	7.0	21.1*	0.4	Fam108b confirm=-1.7
COc1ccc(N2CCN(Cc3nc4ccsc4c(=O)[nH]3)CC2)cc1	-1.3	-4.0	11.5	3.3	-0.2
O=C(Nc1c2c(nn1-c1ccccc1)CS(=O)C2)c1ccc2c(c1)OCO2 (stereo not drawn)	2.0	3.4	0.5	3.0	0.3
CCOC(=O)Cc1csc(NS(=O)(=O)c2ccc(SC)cc2)n1	1.1	-3.6	5.5	-3.2	-5.8
CC(=O)Oc1cc2c3c(c1)/C(=C1/SC(=S)NC1=O)C(=O)N3C(C)(C)C=C2C	6.9	24.8	9.9	19.2*	9.2	Fam108b confirm=22.3*
COc1cc2cc(C(=O)N/N=C/c3ccccc3Cl)[nH]c2cc1OC	2.5	-2.6	35.4	32.3*	0.0	Fam108b confirm=29.9*
N[C@H](CSCc1ccccc1)C(=O)Nc1ccc([N+](=O)[O-])cc1	-11.2	26.3*	8.3	29.5*	0.0	Fam108b confirm=-5.3
O=C(O)CNC(=O)c1ccc(NC(=O)/C(=C/c2ccccc2)NC(=O)c2ccccc2)cc1	-3.7	-9.8	-7.7	1.7	-6.0
CCC(C)(C)NC(=O)C(c1ccc(F)cc1)N(Cc1ccccc1)C(=O)c1cnccn1 (stereo not drawn)	-0.3	-3.7	2.0	1.7	-0.8
C/C(O)=C(/C=Nc1ccccc1)C(=O)Nc1ccccc1	-1.7	2.6	2.4	-2.5	-4.7
CC1Oc2cc3oc4c(O)c5c(cc4c(=O)c3c(O)c2C1(C)C)C=CC(C)(C)O5 (stereo not drawn)	-9.0	-13.3	4.1	-3.3	-9.1
C=CCNC(=O)NC(=O)COC(=O)/C=C/c1cccc([N+](=O)[O-])c1	2.6	-2.5	2.8	1.1	9.3
CC1CCCC(C)N1C(=O)COC(=O)CSc1ccc(C(N)=O)cc1[N+](=O)[O-] (stereo not drawn)	0.5	-3.9	-6.9	2.0	0.5
N#CC/C(N)=N/Nc1nc2ccccc2nc1Cc1ccccc1	-10.3	32.6*	34.8	45.7*	9.6	Fam108b confirm=23.8*
COc1ccc(-c2cc(-c3c(O)c(OC)c4occc4c3OC)[nH]n2)cc1OC	-8.6	31.3*	50.9*	23.4*	0.6	Fam108b confirm=0.6
CCn1c2ccccc2c2cc(NC(=O)c3cc(OC)c(OC)c(OC)c3)ccc21	-6.9	12.9	26.7	18.7*	-4.6	Fam108b confirm=-5.3
O=C(CNc1ccc2ccccc2c1)N/N=C/c1cc2ccccc2nc1Cl	-18.4	51.8*	17.0	36.9*	5.0	Fam108b confirm=17.8
O=C(CSc1nnc(Cc2ccccc2)c(=O)[nH]1)Nc1ccccc1	-1.0	7.1	-6.8	5.0	4.6
O=C(O)CCNc1cc(N2CCN(C(=O)c3ccco3)CC2)c2noc3c2c1C(=O)c1ccccc1-3	3.1	-8.8	37.5	38.3*	0.4	Fam108b confirm=11.0
CC1CN(C(=S)NC2CCCC2)CC(C)O1 (stereo not drawn)	-1.4	1.7	1.4	-2.7	1.6
COc1ccccc1NC(=O)Nc1nc(CC(=O)Nc2ccc(F)cc2)cs1	-11.8	16.4	3.9	6.8	-6.8
Cc1cc(Nc2ccccc2)nc(NCc2ccccc2)n1	-3.8	7.3	-5.8	3.1	2.1
O=c1oc(-c2ccccc2NS(=O)(=O)c2ccccc2)nc2ccccc12	-3.4	-2.7	8.5	20.9*	-1.3	Fam108b confirm=18.0
COc1cc(OC)c2cc(C(=O)N/N=C/c3cccc(OC)c3O)[nH]c2c1	-4.8	43.7*	23.8	22.5*	1.8	Fam108b confirm=22.2*

Screens: PubChem, The Scripps Research Institute Molecular Screening Center
